An excerpt weighted towards active compounds, which were near 17% of everything screened.
TGFb SMAD3 inh: TGF-b pathway inhibition; HepG2 CAGA-GFP TGF-b/SMAD3 reporter, GFP fluorescence, 18 h; TGF-beta stimulated, 500 pg/mL final; Potency, µM (highest dose often 46.1 µM), for the others: top-dose activity, negative = inhibition, most hits filed as inhibitors; 410,000 tested, 1.2% active; AID 588855; note: % is set by controls: 0 for no effect and ±100 for the full control effect; nearly all actives have a fitted effect of over 65% in size
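First, reporter cells (HEPG2 CAGA-GFP) rested 2 h at 37 degrees C. Next, compounds were pinned in and TGF-beta added to 500 pg/mL final. After 18 h, GFP was imaged per cell and summed per well.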
HepG2 viability: counter-screen for TGF-b inhibitors: cytotoxicity in HepG2 cells; HepG2 CAGA-GFP viability, ATP luminescence, 18 h; Potency, µM (titrated, usually from 46.1 µM), for inactives: top-dose activity change, negative = cytotoxicity, most hits filed as cytotoxic; 410,000 tested, 0.76% active
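HepG2 CAGA-GFP cells (1000/well, DMEM with 1% FBS) received compound, then TGF-beta at 500 pg/mL final, and were incubated 18 hours at 37 degrees C. Viability was read by CellTiter-Glo luminescence. Media-only wells were set as complete cell-killing and DMSO as no toxicity.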
TDP1 cell CPT: DT40-hTDP1 cell growth loss with CPT | chicken DT40 Tdp1-/-;hTDP1 cells + 20 nM CPT, ATP luminescence, 48 h | Potency, µM (titrated, usually from 46.2 µM), for inactives: at the top dose activity change, negative = growth inhibition, most hits filed as inhibitors | 420,000 tested, 12% active; note: % is set by controls: 0 for no effect and ±100 for the full control effect; nearly all actives have a fitted effect of over 55% in size
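Chicken DT40 Tdp1-/- cells stably complemented with human TDP1 were seeded at 400 cells/well in medium containing 20 nM camptothecin, exposed to pin-transferred compounds, and grown at 37 °C for at least 48 hr. Viability was read as ATP luminescence.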
TDP1 cell noCPT: qHTS for Inhibitors of human tyrosyl-DNA phosphodiesterase 1 (TDP1): qHTS in cells in absence of CPT. 420,000 tested, 15% active. AID 686978, 2013. Potency, µM (series often up to 46.2 µM), for the others: at the highest dose activity change, negative = growth inhibition, usual class: inhibitors. DT40 Tdp1-/- hTDP1 cells, no CPT, ATP luminescence, 48 h; note: % is set by controls: 0 for no effect and ±100 for the full control effect; nearly all actives have a fitted effect of over 55% in size
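Growth of hTDP1-complemented DT40 Tdp1-knockout cells is measured by ATP luminescence after at least 48 hr compound exposure at 37 °C, with DMSO substituting for the 20 nM CPT used in the parallel screen.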
S2 tox: cell viability loss in ATXN counter-screen. S2 cells (HEK-293 line with an ATXN2-luciferase reporter) viability, CellTiter-Fluor protease fluorescence, 24 h. Potency, µM (highest dose often 56.7 µM), actives largely listed as cytotoxic. 400,000 tested, 0.49% active. AID 651635; note: nearly all actives have a fitted effect of over 40% in size
ATXN2 expr inh: reduces ATXN2 reporter expression in HEK-293 cells. HEK-293 ATXN2-luciferase reporter, luminescence, 24 h. Potency, µM (doses to about 57 µM), for inactives: at the highest dose activity change, negative = inhibition, usual class: inhibitors. 360,000 tested, 0.72% active. AID 1745845; note: % is set by controls: 0 for no effect and ±100 for the full control effect; nearly all actives have a fitted effect of over 55% in size
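ATXN2-luciferase reporter cells (luciferase flanked by upstream and downstream ATXN2 gene portions) were treated 24 h at 37 °C with compounds at up to 57 uM. SteadyGlo luminescence gave expression; GF-AFC fluorescence gave viability.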
The depositor's hits bear a star; [ ] = remark or other dose. Calls come from the whole dose curve; as a rule, active = well fitted curve in the direction sought with a large enough effect; inconclusive = small, poorly fitted or top-dose-only effect, or another doubt; inactive = no such curve, though single readings can be large; an effect the other way counts as inactive or inconclusive. Potency is the fitted concentration of half-maximal effect.

For COCCN(Cc1ccccc1)C(=O)c1cccc(S(=O)(=O)N2CCCc3ccccc32)c1 the results were TGFb SMAD3 inh inconclusive, HepG2 viability -12%, TDP1 cell CPT 13µM* and TDP1 cell noCPT 9.2µM*.
For Cc1ccccc1NC(=S)NC(NC(=O)c1ccccc1C)C(Cl)(Cl)Cl (configuration not stated) the results were TGFb SMAD3 inh -26%, HepG2 viability -18%, TDP1 cell CPT inconclusive, TDP1 cell noCPT 21µM*, S2 tox inactive and ATXN2 expr inh 33%.
`COc1ccccc1C(=O)Nc1ccc(C(=O)/C=C/c2cccs2)cc1` gave TGFb SMAD3 inh inconclusive, HepG2 viability -9%, TDP1 cell CPT inconclusive, TDP1 cell noCPT 18µM*, S2 tox inactive and ATXN2 expr inh 8%.
Screening O=C(NCC1CCCO1)c1cc([N+](=O)[O-])ccc1N1CCC(Cc2ccccc2)CC1 (configuration not stated) returned TGFb SMAD3 inh -18%, HepG2 viability -13%, TDP1 cell CPT inconclusive, TDP1 cell noCPT 23µM*, S2 tox inconclusive and ATXN2 expr inh -16%.
Screening Nc1nccc(-c2ccc3noc(-c4ccc(Cl)cc4)c3c2)n1 returned ATXN2 expr inh -18%.
COc1ccc2[nH]c3c(c2c1)CCN(C(=O)c1cccc(Cl)c1)C3c1ccc(F)cc1 (configuration not stated) was read as TGFb SMAD3 inh inconclusive, HepG2 viability -12%, TDP1 cell CPT inconclusive, TDP1 cell noCPT inconclusive, S2 tox inconclusive and ATXN2 expr inh 61%.
`COc1cc(NC(=O)[C@@H]2CCCN2S(=O)(=O)c2cccc3cccnc23)cc(OC)c1OC` gave TGFb SMAD3 inh 9%, HepG2 viability 1%, TDP1 cell CPT 4%, TDP1 cell noCPT -8%, S2 tox inactive and ATXN2 expr inh -6%.
`Cc1cccc(OCCCn2ccnc2)c1` gave TGFb SMAD3 inh 3%, HepG2 viability -17%, TDP1 cell CPT 21µM*, TDP1 cell noCPT inconclusive, S2 tox inactive and ATXN2 expr inh -4%.
`Cc1cc(=O)n2c(n1)NC(Nc1cccc(C)c1C)=NC2c1ccc(F)cc1` (configuration not stated) gave TGFb SMAD3 inh -16%, HepG2 viability 21%, TDP1 cell CPT 24%, TDP1 cell noCPT -11%, S2 tox inactive and ATXN2 expr inh 11%.
Screening Cc1ccc(OC(=O)CSc2nnc(-c3cccs3)o2)c(C)c1 returned TGFb SMAD3 inh 38%, HepG2 viability 0%, TDP1 cell CPT 3% and TDP1 cell noCPT -2%.
`NC(=O)c1cc(S(=O)(=O)N2CCN(c3ccc(F)cc3)CC2)cs1` gave TGFb SMAD3 inh -23%, HepG2 viability 2%, TDP1 cell CPT -13%, TDP1 cell noCPT -26%, S2 tox inconclusive and ATXN2 expr inh -17%.
`CC[C@]12c3[nH]c4ccc(OC)cc4c3CCN1C(=O)C(CC(=O)NCCCn1ccnc1)C[C@@H]2C(=O)N1CCN(C(=O)c2ccco2)CC1` (some centres not stated) gave TGFb SMAD3 inh -18%, HepG2 viability 0%, TDP1 cell CPT 17%, TDP1 cell noCPT -4%, S2 tox inactive and ATXN2 expr inh 0%.
`O=C(NCC(=O)N1CCN(c2ccccc2)CC1)c1ccc(Cl)cc1` gave TGFb SMAD3 inh 18%, HepG2 viability 5%, TDP1 cell CPT 6%, TDP1 cell noCPT -9% and S2 tox inactive.
Screening Cc1cc(C(=O)NCCN2Cc3ccccc3OC(c3ccccc3F)C2)no1 (configuration not stated) returned TDP1 cell CPT -4%[9.04 µM], TDP1 cell noCPT -10% and S2 tox inactive.
Screening COc1ccc(-c2[nH]c(-c3ccccc3)nc2SCC(=O)Nc2nccs2)cc1 returned TGFb SMAD3 inh -17%, HepG2 viability -20%, TDP1 cell CPT 18µM*, TDP1 cell noCPT 23µM*, S2 tox inconclusive and ATXN2 expr inh -16%.
Screening O=C(NCc1cccs1)c1ccc2sc([C@@H]3O[C@H](CO)[C@H](O)[C@H](O)[C@H]3O)nc2c1 returned TGFb SMAD3 inh 24%, HepG2 viability 12%, TDP1 cell CPT -18%, TDP1 cell noCPT 0%, S2 tox inactive and ATXN2 expr inh 7%.
Screening COc1ccc(C(CC(=O)c2ccc(C)cc2)Sc2ccccc2N)cc1 (configuration not stated) returned TGFb SMAD3 inh 7%, HepG2 viability -33%, TDP1 cell CPT 23µM*, TDP1 cell noCPT inconclusive and S2 tox inconclusive.
`CCOc1cc(C=NNC(=O)N(c2ccccc2)c2ccccc2)ccc1O` gave TGFb SMAD3 inh 34%, HepG2 viability -14%, TDP1 cell CPT 29µM*, TDP1 cell noCPT 16µM*, S2 tox inactive and ATXN2 expr inh 6%.
`Cc1cccc(Nc2ncc3c(n2)CC(c2ccco2)CC3=O)c1` (configuration not stated) gave TGFb SMAD3 inh -20%, HepG2 viability -6%, TDP1 cell CPT inconclusive, TDP1 cell noCPT 21µM*, S2 tox inactive and ATXN2 expr inh -17%.
For Cc1ccccc1-n1c(C)nnc1SCC(=O)N1CCc2ccccc2C1 the results were TGFb SMAD3 inh 1%, HepG2 viability -7%, TDP1 cell CPT 0%, TDP1 cell noCPT inconclusive, S2 tox inactive and ATXN2 expr inh 2%.
Screening CCCCCCOc1ccc(/C(C)=N/NC2=NCCN2)cc1 returned TGFb SMAD3 inh inconclusive, HepG2 viability 14µM*, TDP1 cell CPT inconclusive, TDP1 cell noCPT inconclusive and S2 tox inconclusive.
For Cc1ccc(O)c(C2=Nc3ccccc3N=C(c3ccco3)C2)c1 the results were TGFb SMAD3 inh 7%, HepG2 viability -33%, TDP1 cell CPT inconclusive, TDP1 cell noCPT 13µM*, S2 tox inactive and ATXN2 expr inh -6%.
